# PubChem BioAssay (NCI)
# Compounds without any hit were thinned out: in the full panel of roughly 83,000, 20% have a hit.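 Single-dose data. Exposure time 48 hours. Values below 10 considered active.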 Calls of active or inactive are those of the source.
# Test system: SN12C renal
# Experiment: NCI-60 one-dose screen, 48 h (100 = growth as untreated, 0 = no growth, -100 = all killed)
# Settings: 10 µM unless noted
row,Compound,growth
1,COc1ccc(Oc2ccc(/C=C/C(=O)c3cc4ccccc4oc3=O)cc2)cc1,86.1% (inactive)
2,O=[N+]([O-])c1c(O)c(Cl)cc(Cl)c1Cl,101% (inactive)
3,Cc1oc(-c2ccc(Cl)cc2)nc1C1=NN(C(=O)c2ccncc2)C(c2ccccc2)C1 (centres undefined),88.7% (inactive)
4,CCCn1c(=S)sc2c(NNC(C)=O)nc(C)nc21,101% (inactive)
5,Fc1cccc(-c2nc(-c3c[nH]c4ncccc34)cs2)c1,62.7% [100 µM] (inactive)
6,COc1ccc(Oc2ccc(/C=C/C(=O)c3ccc(OC)c(OC)c3)cc2)cc1,86.7% (inactive)
7,COc1cc(O)c2c(=O)c3c(CC=C(C)C)cc(OC)c(O)c3oc2c1,40.2% (inactive)
8,C=C1CC[C@@H]2C(C)(C)[C@H](O)CC[C@@]2(C)[C@@H]1COc1ccc2ccc(=O)oc2c1,67.3% (inactive)
9,C=C1C(=O)O[C@H]2[C@H]1CC/C(COC(=O)NCc1ccc(Cn3c(=O)sn(-c4ccccc4)c3=O)cc1)=C\CC[C@@]1(C)O[C@@H]21,33.9% (inactive)
10,Cc1nc2sc(C(=O)Nc3ccccn3)c(N)c2cc1C(C)O (centres undefined),93.7% (inactive)
11,c1cc(OCCN2CCCC2)ccc1CNc1ccc2nc(CCC3CCCCC3)[nH]c2c1,71.3% (inactive)
12,Cc1nc([P+](c2ccccc2)(c2ccccc2)c2ccccc2)c(N2CCCCC2)o1,35% (inactive)
13,COc1cc(/C=N/NC(=O)c2ccc(-n3cc(-c4ccccc4)nn3)cc2)cc(OC)c1OC,80% (inactive)
14,C=CN(C(=O)N1CCN(c2cc3c(cc2F)c(=O)c(C(=O)O)cn3C2CC2)CC1)c1nc(-c2ccc(Cl)cc2)cs1,54.5% (inactive)
15,COc1ccccc1/C=C/C(=O)Nc1ccc(F)cc1,111% (inactive)
16,CC(C)c1ccc2c(c1)CC[C@H]1[C@](C)(C(=O)OCC#CCN3CCCC3)CCC[C@]21C,71.5% (inactive)
17,COc1ccc2c(O)c(/C=C3\N=Nc4ncccc43)oc2c1C[C@@H]1CCNC[C@H]1F,-28.2% (active)
18,c1ccc2cc(Cn3cc(CSc4nc5ccccc5s4)nn3)ccc2c1,94.5% (inactive)
19,COCC(=O)Oc1cc(-c2ccc(C)cc2C)c(OC(=O)COC)c(-c2ccc(C)cc2C)c1,56.4% (inactive)
20,O=C1C=C(SCCO)C(=O)c2ccccc21,-87.1% (active)

# Test system: UO-31 renal
# Experiment: as above
# Settings: 10 µM unless noted
row,Compound,growth
1,COc1ccc(/C=C/C(c2cc(OC)c(OC)c(OC)c2)n2cncn2)cc1O (centres undefined),54.2% (inactive)
2,COc1ccc(-c2cn(Cc3cc4ccccc4s3)nn2)cc1OCCN1CCCCC1,37.2% (inactive)
3,COc1ccc(-c2nc3c(c(-c4ccc(Cl)cc4)nn3-c3ccccc3)c(-c3ccccc3)c2C#N)cc1,101% (inactive)
4,COc1ccc2c(c1)CC[C@@H]1[C@@H]2CC[C@]2(C)C3C(=CC(COC(C)=O)C4C(=O)N(c5ccc(Cl)cc5)C(=O)C43)C[C@@H]12 (some centres undefined),79.1% (inactive)
5,COc1cc(/C=C/C(=O)N2CCN(C(=O)c3cc(OC)c(OC)c(OC)c3)CC2)ccc1OCCCOc1cc2c(cc1OC)C(=O)N1CCC[C@H]1C=N2,-12.8% (active)
6,CSc1nc2ccc(C)cc2cc1/C=C1/C=C(c2ccccc2)NC1=O,12.8% (inactive)
7,Cc1ccc2c(c1)sc1nc(-c3c[nH]c4ccccc34)c(Nc3ccccc3)n12,77.3% (inactive)
8,N=C(N)c1ccc(-c2ccc(-c3ccccc3)o2)o1,41.9% (inactive)
9,CN1C(=O)N2CN3CCCN(C3)CN3C(=S)NC1C23 (centres undefined),99.5% (inactive)
10,Clc1ccc(-c2cc(-c3ccccc3)nc(N3CCN(CCCNc4ccnc5cc(Cl)ccc45)CC3)n2)cc1,-52% (active)
11,COc1cc(/C=C/c2cc(/C=C/c3ccc(O)c(OC)c3)n(C(=O)Nc3ccc(Cl)cc3)n2)ccc1O,2.71% (active)
12,N#Cc1c(-c2ccccc2)nc2c(c(-c3ccc(Cl)cc3)nn2-c2ccccc2)c1-c1ccc([N+](=O)[O-])cc1,81.2% (inactive)
13,COc1ccc(Oc2ccc(/C=C/C(=O)c3cc4ccccc4oc3=O)cc2)cc1,48% (inactive)
14,O=[N+]([O-])c1c(O)c(Cl)cc(Cl)c1Cl,93.6% (inactive)
15,O=S(O)c1cc(Cl)cc(Cl)c1OCc1ccccc1,90.3% (inactive)
16,Cc1oc(-c2ccc(Cl)cc2)nc1C1=NN(C(=O)c2ccncc2)C(c2ccccc2)C1 (centres undefined),59.5% (inactive)
17,CS(=O)(=O)c1ccc(-c2nc3ccccc3n2CC(=O)N/N=C/c2ccccc2)cc1,76.3% (inactive)
18,CCCn1c(=S)sc2c(NNC(C)=O)nc(C)nc21,90% (inactive)
19,N#CSc1c[nH]c2ccc(/C=C/C(=O)/C=C(O)/C=C/c3ccc4[nH]cc(SC#N)c4c3)cc12,-40.1% (active)
20,Fc1cccc(-c2nc(-c3c[nH]c4ncccc34)cs2)c1,61.1% [100 µM] (inactive)

row,Compound,growth
1,COc1ccc(Oc2ccc(/C=C/C(=O)c3ccc(OC)c(OC)c3)cc2)cc1,70.9% (inactive)
2,CCCCn1c(NC(C)=O)c(S(=O)(=O)c2ccccc2)c2nc3ccccc3nc21,92% (inactive)
3,COc1cc(O)c2c(=O)c3c(CC=C(C)C)cc(OC)c(O)c3oc2c1,43.7% (inactive)
4,CC12OC(CC(O)C1O)n1c3ccccc3c3c4c(c5c6ccccc6n2c5c31)C(=O)N(CCN1CCCC1)C4=O (centres undefined),19.5% (inactive)
5,C=C1CC[C@@H]2C(C)(C)[C@H](O)CC[C@@]2(C)[C@@H]1COc1ccc2ccc(=O)oc2c1,-3.4% (active)
6,COc1c2c(cc3c1C(=O)N[C@@H]1[C@@H](O)[C@@H](O)[C@H](O)C[C@@H]31)OCCO2,86.4% (inactive)
7,C=C1C(=O)O[C@H]2[C@H]1CC/C(COC(=O)NCc1ccc(Cn3c(=O)sn(-c4ccccc4)c3=O)cc1)=C\CC[C@@]1(C)O[C@@H]21,66.6% (inactive)
8,Cc1nc2sc(C(=O)Nc3ccccn3)c(N)c2cc1C(C)O (centres undefined),78.4% (inactive)
9,c1cc(OCCN2CCCC2)ccc1CNc1ccc2nc(CCC3CCCCC3)[nH]c2c1,9.54% (active)
10,Cc1nc([P+](c2ccccc2)(c2ccccc2)c2ccccc2)c(N2CCCCC2)o1,97% (inactive)
11,COc1cc(/C=N/NC(=O)c2ccc(-n3cc(-c4ccccc4)nn3)cc2)cc(OC)c1OC,88.2% (inactive)
12,C=CN(C(=O)N1CCN(c2cc3c(cc2F)c(=O)c(C(=O)O)cn3C2CC2)CC1)c1nc(-c2ccc(Cl)cc2)cs1,55.9% (inactive)
13,COc1ccccc1/C=C/C(=O)Nc1ccc(F)cc1,87.6% (inactive)
14,CC(C)c1ccc2c(c1)CC[C@H]1[C@](C)(C(=O)OCC#CCN3CCCC3)CCC[C@]21C,60.7% (inactive)
15,COc1ccc2c(O)c(/C=C3\N=Nc4ncccc43)oc2c1C[C@@H]1CCNC[C@H]1F,-14.5% (active)
16,c1ccc2cc(Cn3cc(CSc4nc5ccccc5s4)nn3)ccc2c1,77.6% (inactive)
17,COCC(=O)Oc1cc(-c2ccc(C)cc2C)c(OC(=O)COC)c(-c2ccc(C)cc2C)c1,47.7% (inactive)
18,Cc1nc2ccccc2c(/C=C/c2ccc(F)cc2)c1C(=O)/C=C/c1ccccc1,27.4% (inactive)
19,O=C1C=C(SCCO)C(=O)c2ccccc21,-37.4% (active)
